29 compounds from ChEMBL document CHEMBL3988442, “University of Dundee, Small-Polar-MMV Screening Library” (2021) can be followed below.

Molecules are shown by their SMILES. About 13,000 (27%) of roughly 48,000 compounds showed an effect of 50% or more. The list shows a part of the results.

The test deals with Wolbachia pipientis. Put plainly: Anti-Wolbachia Cell-Based Screen. Type of test: functional. Set-up: scale not given: in the data most compounds retested in dose-response had high values. Conditions: 5 µM.
For `Cc1cc(C)n(CC2CN(Cc3cccc(C(N)=O)c3)CCO2)n1` (centres undefined), the “Percent Effect” value is -10.5%.
As to `Cc1cc(C)n(CC2CCCN2C(=O)c2c[nH]c3ncccc23)n1` (centres undefined), the “Percent Effect” value amounted to -7.335%.
With `O=C(NCc1ccco1)Nc1ccc2nc(N3CCOCC3)oc2c1` the figure was -0.2531%; with `CCO[C@@H]1CC[C@H]2[C@H]1OCCN2CCOCc1ccccc1.O=C(O)C(F)(F)F`, -21.46%.
Consider `Cn1ccnc1CN1C[C@H]2CN(S(C)(=O)=O)CCN2C1=O`, for which the “Percent Effect” value is reported as -9.259%.
With `CS(=O)(=O)CCOCCNc1ccc(C(F)(F)F)cc1C#N` the figure was -20.16%; with `CN(C)c1ncnc2c1CCN(C(=O)CN1CCCCC1)C2`, -9.788%; with `CNS(=O)(=O)Cc1ccc(CNC(=O)c2cccc(C)n2)cc1`, 2.12%.
In the case of `CC(C)OCCOCC(O)CN(C)C(=O)Nc1ccc(F)cc1Cl` (centres undefined), the “Percent Effect” value was determined as -7.203%.
The same measure for `COC(=O)CCN(CC1CCCO1)C(=O)CCc1ccc(OC)cc1` (centres undefined): -1.307%; for `COc1ccc2c(c1)nc1n2[C@@H](CNCc2cnn(C)c2)COC1`: 1.636%; for `O=C(O)C(F)(F)F.O=C([C@H]1COC[C@H]2CN(C3CCCCC3)C[C@H]21)N1CCOCC1`: -10.34%.
On to `Oc1nnc(-c2cccs2)c2sc(N3CCCCC3)nc12`, for which the “Percent Effect” value is given as 11%.
As to `O=C(CN1CCS(=O)(=O)CC1)NC1CCCc2ccccc21` (centres undefined), the “Percent Effect” value was 8.057%.
On to `Cc1cc2nc(C3CCCCC3)c(-c3ccnc(NCCO)n3)cn2n1`, for which the “Percent Effect” value was found to be 91.18%.
As for `CC(C)N(Cc1cccnc1)C(=O)CCSc1ccc(C#N)cc1`, the “Percent Effect” value is reported as -11.64%.
For `Cc1cc(-c2cccnc2)nc(C2CCCN2S(C)(=O)=O)n1` (centres undefined), the “Percent Effect” value was determined as 97.49%.
Turning to `CNC(=O)c1ccc(CN2CCN(C3=NCC(C)(C)S3)CC2)cc1`, the “Percent Effect” value was 129.2%.
The same measure for `CCN(CC)S(=O)(=O)CCNC(=O)c1cc2cccc(F)c2o1`: -15.07%; for `O=C(c1ccc(O)cn1)N1CCOC(Cc2cccc(C(F)(F)F)c2)C1` (centres undefined): 9.036%; for `COCC(=O)N1CCN(Cc2coc(-c3cccc(F)c3)n2)CC1`: -10.41%.
Turning to `COCc1nc(CN2CC(=O)N(C)c3ccccc3C2=O)no1`, the “Percent Effect” value is reported as -2.193%.
For `CCCN1CCN(Cc2cccc(OC)c2)[C@H]2CS(=O)(=O)C[C@H]21`, the “Percent Effect” value was -4.68%.
With `CN(CCC#N)C(=O)C(C)(C)Oc1ccc(C(N)=O)cc1` the figure was 113.2%; with `CCCc1noc(CNc2ccc(C(=O)N3CCCC3)cc2C)n1`, 101%; with `Cc1ccc2c(c1)c(CNC(=O)C1CC(=O)N(C3CCCC3)C1)nn2C` (centres undefined), -26.6%.
Consider `O=C(NCCCNC(=O)c1cccc(O)c1)Nc1ccc(Cl)cc1`, for which the “Percent Effect” value was found to be 112%.
For `O=C(NCCc1nnc2n1CCC2)N(Cc1ccco1)C1CCCC1`, the “Percent Effect” value was -12.78%.
On to `CC(C)(C)c1cnc(CN2CCN(c3ncccn3)CC2)o1`, for which the “Percent Effect” value is -4.757%.
